In all, about 16,000 sequences were measured (“rpm ratio (pull-down/input)”: median about 0.94, highest 2% from about 1.7 on). The sample as a whole holds a higher share of the highest values than the screen did.

For the experiment, the target named is T1, MBP-FoxP1dN (Mus musculus, UniProt P58462 326-579).
T1 sequence: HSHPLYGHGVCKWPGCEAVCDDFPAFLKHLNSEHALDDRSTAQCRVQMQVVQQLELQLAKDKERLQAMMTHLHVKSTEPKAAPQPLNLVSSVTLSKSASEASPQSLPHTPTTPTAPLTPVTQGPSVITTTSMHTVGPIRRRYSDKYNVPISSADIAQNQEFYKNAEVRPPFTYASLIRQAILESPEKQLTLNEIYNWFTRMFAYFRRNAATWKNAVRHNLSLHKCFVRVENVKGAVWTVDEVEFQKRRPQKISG
The experiment in a line: PD-seq (MBP pull-down with sequencing); 20 mM Tris-HCl pH 7.5, 100 mM NaCl, 1.5 mM MgCl2, 0.4 uM protein, 0.1 uM dsDNA library, 30 min, room temperature, amylose pull-down; high values mean tight binding. Particulars: protein: recombinant; tags: His6-MBP; chain copies: 2; dsDNA, one strand shown. The method, boiled down: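 Amylose resin was used to capture complexes formed during 30 min at room temperature in Tris pH 7.5 buffer with NaCl and MgCl2 between 0.4 µM His6-MBP-tagged mouse FoxP3 or FoxP1 fragment lacking the N-terminus, expressed in E. coli, and 0.1 µM Klenow-filled double-stranded degenerate DNA library. After three washes, the DNA was released with proteinase K, barcoded by PCR and sequenced on Illumina. Binding is pooled-replicate reads-per-million enrichment, pull-down over input.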
With “GATGATTGTTCTCCCAGCTGATGAATTCTTTTGGTCGAGTAAACAAATTTTCCTAATCTTTCTGTTCAAGCGCCATCTAC”, the binding signal was 1 RPM ratio (pull-down/input).
As for “GATGATTGTTCTCCCAGCTGATGAATTCGCCACTTCGAGTAAACAAATTTTCCTAATCTTTCTGTTCAAGCGCCATCTAC”, the binding signal was 0.857 RPM ratio (pull-down/input).
For “GATGATTGTTCTCCCAGCTGATGAATTAAATATTTCGAGTAAACAAATTTTCCTAATCTTTCTGTTCAAGCGCCATCTAC”, the binding signal was 1.14 RPM ratio (pull-down/input).
On to “GATGATTGTTCTCCCAGCTGATGAATTTAGTCTCTCGAGTAAACAAATTTTCCTAATCTTTCTGTTCAAGCGCCATCTAC”, for which the binding signal was 0.934 RPM ratio (pull-down/input).
“GATGATTGTTCTCCCAGCTGATGAATTGCTGATTTCGAGTAAACAAATTTTCCTAATCTTTCTGTTCAAGCGCCATCTAC”: the binding signal is 1.31 RPM ratio (pull-down/input).
For “GATGATTGTTCTCCCAGCTGATGAATTATTGGTATCGAGTAAACAAATTTTCCTAATCTTTCTGTTCAAGCGCCATCTAC”, the binding signal was 1.55 RPM ratio (pull-down/input).
“GATGATTGTTCTCCCAGCTGATGAATTGATCTAATCGAGTAAACAAATTTTCCTAATCTTTCTGTTCAAGCGCCATCTAC”: the binding signal is 1.19 RPM ratio (pull-down/input).
Turning to “GATGATTGTTCTCCCAGCTGATGAATTTTGCTCCTCGAGTAAACAAATTTTCCTAATCTTTCTGTTCAAGCGCCATCTAC”, the binding signal is 0.907 RPM ratio (pull-down/input).
Next, “GATGATTGTTCTCCCAGCTGATGAATTAAACATATCGAGTAAACAAATTTTCCTAATCTTTCTGTTCAAGCGCCATCTAC”: 1.4 RPM ratio (pull-down/input); “GATGATTGTTCTCCCAGCTGATGAATTGTTTGGGTCGAGTAAACAAATTTTCCTAATCTTTCTGTTCAAGCGCCATCTAC”: 1.79 RPM ratio (pull-down/input).
As for “GATGATTGTTCTCCCAGCTGATGAATTGTTTACGTCGAGTAAACAAATTTTCCTAATCTTTCTGTTCAAGCGCCATCTAC”, the binding signal is 2.79 RPM ratio (pull-down/input).
As to “GATGATTGTTCTCCCAGCTGATGAATTGTCAATATCGAGTAAACAAATTTTCCTAATCTTTCTGTTCAAGCGCCATCTAC”, the binding signal was 2.23 RPM ratio (pull-down/input).
Turning to “GATGATTGTTCTCCCAGCTGATGAATTGACCGCGTCGAGTAAACAAATTTTCCTAATCTTTCTGTTCAAGCGCCATCTAC”, the binding signal is 0.965 RPM ratio (pull-down/input).
For “GATGATTGTTCTCCCAGCTGATGAATTGGCGCTATCGAGTAAACAAATTTTCCTAATCTTTCTGTTCAAGCGCCATCTAC”, the binding signal was 0.954 RPM ratio (pull-down/input).
“GATGATTGTTCTCCCAGCTGATGAATTATACAGCTCGAGTAAACAAATTTTCCTAATCTTTCTGTTCAAGCGCCATCTAC”: the binding signal is 1.03 RPM ratio (pull-down/input).
Turning to “GATGATTGTTCTCCCAGCTGATGAATTCATCCACTCGAGTAAACAAATTTTCCTAATCTTTCTGTTCAAGCGCCATCTAC”, the binding signal is 0.832 RPM ratio (pull-down/input).
Regarding “GATGATTGTTCTCCCAGCTGATGAATTAAAGCAATCGAGTAAACAAATTTTCCTAATCTTTCTGTTCAAGCGCCATCTAC”, the binding signal is 1.32 RPM ratio (pull-down/input).
For “GATGATTGTTCTCCCAGCTGATGAATTCTCAACCTCGAGTAAACAAATTTTCCTAATCTTTCTGTTCAAGCGCCATCTAC”, the binding signal was 0.795 RPM ratio (pull-down/input).
Turning to “GATGATTGTTCTCCCAGCTGATGAATTTTGTCTGTCGAGTAAACAAATTTTCCTAATCTTTCTGTTCAAGCGCCATCTAC”, the binding signal was 1.02 RPM ratio (pull-down/input).
Take “GATGATTGTTCTCCCAGCTGATGAATTAAAAACATCGAGTAAACAAATTTTCCTAATCTTTCTGTTCAAGCGCCATCTAC”: the binding signal was 2.08 RPM ratio (pull-down/input).
In the case of “GATGATTGTTCTCCCAGCTGATGAATTCTTTATATCGAGTAAACAAATTTTCCTAATCTTTCTGTTCAAGCGCCATCTAC”, the binding signal was 1.02 RPM ratio (pull-down/input).
For the sequence “GATGATTGTTCTCCCAGCTGATGAATTTCTTGCATCGAGTAAACAAATTTTCCTAATCTTTCTGTTCAAGCGCCATCTAC”, the binding signal was 1.27 RPM ratio (pull-down/input).
Next, “GATGATTGTTCTCCCAGCTGATGAATTACACTCGTCGAGTAAACAAATTTTCCTAATCTTTCTGTTCAAGCGCCATCTAC”: 1.15 RPM ratio (pull-down/input); “GATGATTGTTCTCCCAGCTGATGAATTTCTGTCGTCGAGTAAACAAATTTTCCTAATCTTTCTGTTCAAGCGCCATCTAC”: 0.96 RPM ratio (pull-down/input); “GATGATTGTTCTCCCAGCTGATGAATTATCTAAATCGAGTAAACAAATTTTCCTAATCTTTCTGTTCAAGCGCCATCTAC”: 1.18 RPM ratio (pull-down/input).
On to “GATGATTGTTCTCCCAGCTGATGAATTGTTTTCATCGAGTAAACAAATTTTCCTAATCTTTCTGTTCAAGCGCCATCTAC”, for which the binding signal was 1.96 RPM ratio (pull-down/input).
Take “GATGATTGTTCTCCCAGCTGATGAATTCTACACATCGAGTAAACAAATTTTCCTAATCTTTCTGTTCAAGCGCCATCTAC”: the binding signal was 1.06 RPM ratio (pull-down/input).
“GATGATTGTTCTCCCAGCTGATGAATTCGTGTTGTCGAGTAAACAAATTTTCCTAATCTTTCTGTTCAAGCGCCATCTAC”: the binding signal was 2.52 RPM ratio (pull-down/input).
Turning to “GATGATTGTTCTCCCAGCTGATGAATTATGATTATCGAGTAAACAAATTTTCCTAATCTTTCTGTTCAAGCGCCATCTAC”, the binding signal is 1.51 RPM ratio (pull-down/input).
Regarding “GATGATTGTTCTCCCAGCTGATGAATTGTATATCTCGAGTAAACAAATTTTCCTAATCTTTCTGTTCAAGCGCCATCTAC”, the binding signal was 1.36 RPM ratio (pull-down/input).
For the sequence “GATGATTGTTCTCCCAGCTGATGAATTCTTTTGCTCGAGTAAACAAATTTTCCTAATCTTTCTGTTCAAGCGCCATCTAC”, the binding signal was 0.898 RPM ratio (pull-down/input).
In the case of “GATGATTGTTCTCCCAGCTGATGAATTCTTTTGATCGAGTAAACAAATTTTCCTAATCTTTCTGTTCAAGCGCCATCTAC”, the binding signal was 0.969 RPM ratio (pull-down/input).
As to “GATGATTGTTCTCCCAGCTGATGAATTGCGTGCCTCGAGTAAACAAATTTTCCTAATCTTTCTGTTCAAGCGCCATCTAC”, the binding signal is 1.09 RPM ratio (pull-down/input).
Regarding “GATGATTGTTCTCCCAGCTGATGAATTTGGGATGTCGAGTAAACAAATTTTCCTAATCTTTCTGTTCAAGCGCCATCTAC”, the binding signal is 0.922 RPM ratio (pull-down/input).

The values above are taken from paper PMC12820563, “FoxP3 forms a head-to-head dimer in vivo and stabilizes its multimerization on adjacent microsatellites”.
